We go through 9 molecules from PubChem BioAssay (EPA / NIEHS).

Several values for one entry are separate records, joined by “and”; a condition that tells them apart may be missing. Identical values can stand only once. Records with an inconclusive call do not appear. Where a structure was tested more than once in an assay, its records may differ in their call. Activity calls are given as the source filed them. How the source made its calls: active means hit-call score of the fitted dose curve at least 0.9, where 1 is the maximum; inconclusive means response in the unintended direction; inactive means score below 0.9.

Chain of mouse Peroxisome Proliferator-activated Receptor gamma (PPARg), Pparg (gene 19016) (P37238 whole entry, looked up, the tested form may be a part): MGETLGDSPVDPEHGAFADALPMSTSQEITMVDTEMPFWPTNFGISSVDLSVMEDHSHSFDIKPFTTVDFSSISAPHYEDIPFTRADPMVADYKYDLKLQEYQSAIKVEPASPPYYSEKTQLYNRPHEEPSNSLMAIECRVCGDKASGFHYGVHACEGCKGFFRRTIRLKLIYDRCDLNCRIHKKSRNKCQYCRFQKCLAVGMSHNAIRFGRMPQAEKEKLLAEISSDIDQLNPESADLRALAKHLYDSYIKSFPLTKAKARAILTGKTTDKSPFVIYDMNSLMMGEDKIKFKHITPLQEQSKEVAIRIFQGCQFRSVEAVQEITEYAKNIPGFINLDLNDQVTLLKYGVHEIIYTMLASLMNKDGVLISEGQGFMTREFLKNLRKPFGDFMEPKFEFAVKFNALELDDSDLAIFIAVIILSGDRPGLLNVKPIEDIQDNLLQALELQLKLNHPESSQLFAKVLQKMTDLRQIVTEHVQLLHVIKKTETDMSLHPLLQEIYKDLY
Chain of Nuclear receptor subfamily 1 group I member 2 (Mus musculus) (O54915 whole entry, looked up, the tested form may be a part): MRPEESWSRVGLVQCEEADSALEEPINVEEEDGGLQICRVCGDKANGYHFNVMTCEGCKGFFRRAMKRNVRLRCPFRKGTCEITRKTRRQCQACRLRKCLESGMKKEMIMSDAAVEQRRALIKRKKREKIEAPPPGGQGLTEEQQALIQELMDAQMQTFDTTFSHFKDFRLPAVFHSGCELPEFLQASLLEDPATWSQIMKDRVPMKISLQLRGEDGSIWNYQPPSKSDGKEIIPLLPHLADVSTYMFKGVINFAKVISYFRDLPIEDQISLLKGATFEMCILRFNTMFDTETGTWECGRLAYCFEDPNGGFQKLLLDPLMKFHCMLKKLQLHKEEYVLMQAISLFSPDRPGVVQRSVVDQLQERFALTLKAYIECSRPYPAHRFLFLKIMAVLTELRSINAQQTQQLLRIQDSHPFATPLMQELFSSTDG
Chain of Peroxisome proliferator-activated receptor gamma (Homo sapiens) (P37231 whole entry, looked up, the tested form may be a part): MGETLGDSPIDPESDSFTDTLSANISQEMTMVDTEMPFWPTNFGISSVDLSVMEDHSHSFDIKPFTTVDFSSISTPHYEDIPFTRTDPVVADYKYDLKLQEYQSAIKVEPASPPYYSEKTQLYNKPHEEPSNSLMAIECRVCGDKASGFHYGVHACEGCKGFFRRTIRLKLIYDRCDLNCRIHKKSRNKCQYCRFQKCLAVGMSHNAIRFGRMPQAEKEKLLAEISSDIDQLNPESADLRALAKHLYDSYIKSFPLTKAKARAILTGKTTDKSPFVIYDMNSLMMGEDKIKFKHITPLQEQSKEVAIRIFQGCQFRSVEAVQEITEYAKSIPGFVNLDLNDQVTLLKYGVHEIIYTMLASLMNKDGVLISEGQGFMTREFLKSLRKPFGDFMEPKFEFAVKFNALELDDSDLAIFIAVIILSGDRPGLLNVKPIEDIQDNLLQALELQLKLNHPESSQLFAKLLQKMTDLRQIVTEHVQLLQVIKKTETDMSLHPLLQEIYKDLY

One assay relates to frog Estrogen Receptor (ER2), gene 100174814. The experiment in a line: ATG_frER2_XSP2: Attagene TRANS-FACTORIAL Multi-Species (XSP2) HepG2 Assay for frog Estrogen Receptor (ER2) (AID 2283828). In a few lines: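 Induction of reporter mRNA, baseline set by DMSO, is the endpoint. The panel was run in transfected HepG2 cells over 24 h, with 3 nM 6-alpha-fluorotestosterone and 1.5 nM norgestrel present to stimulate androgen receptor.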
With `CCCOC(=O)c1ccc(O)cc1`, the AC50 was 38.2 µM (active) and 1.53 µM (active).
On the same count and under the same terms, to `CC[C@H](c1ccc(O)cc1)[C@@H](CC)c1ccc(O)cc1` belongs 0.000289 µM (active).
For the molecule `c1ccc2c(c1)ccc1ccccc12`, the AC50 is 57.3 µM (active) and the molecule was classed as inactive.
`C#C[C@]1(O)CC[C@H]2[C@@H]3CCC4=CC(=O)CC[C@@H]4[C@H]3CC[C@@]21C`: the AC50 was 1.5 µM (active).
`CCC(=C(c1ccc(O)cc1)c1ccc(OCCN(C)C)cc1)c1ccccc1`: the outcome was inactive.
In the case of `O=c1c(-c2ccc(O)cc2)coc2cc(O)ccc12`, the AC50 was 1.14 µM (active) and 219 nM (active).

Another assay concerns the target Peroxisome proliferator-activated receptor gamma (Homo sapiens) (UniProt P37231). The experiment in a line: ATG_hPPARg_XSP2: Attagene TRANS-FACTORIAL Multi-Species (XSP2) HepG2 Assay for human Peroxisome Proliferator-activated Receptor gamma (PPARg) (AID 2283829).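 Further: actives raise reporter mRNA above DMSO so AC50 reflects PPARg activation.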 In a few lines: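 Reporter transcripts were measured by RT-PCR, fluorescent labeling, HpaI digestion and capillary electrophoresis, relative to DMSO, 24 h post-dosing. Transiently transfected HepG2 expressed NR-Gal4 chimeras regulating GAL4-UAS reporters; medium contained 3 nM 6-alpha-fluorotestosterone plus 1.5 nM norgestrel.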
Regarding `CCCOC(=O)c1ccc(O)cc1`, the AC50 was 66.4 µM (active) and 100 µM (active).
Consider `CCC(C)(C)C1CCC(O)CC1` (stereo unspecified), for which the call was inactive.
With `Oc1cc2ccccc2c2ccccc12`, the AC50 was 8.93 µM (active) and the molecule was called inactive.
Consider `c1ccc2c(c1)ccc1ccccc12`, for which the call was inactive.
Turning to `CCC(=C(c1ccc(O)cc1)c1ccc(OCCN(C)C)cc1)c1ccccc1`, the concentration at half-maximal activity (AC50) was 11.3 µM (active) and 12.9 µM (active).
For `O=c1c(-c2ccc(O)cc2)coc2cc(O)ccc12`, the call was inactive.
For `O=C(O)Cc1cc(I)c(Oc2cc(I)c(O)c(I)c2)c(I)c1`, the AC50 is 524 nM (active) and 681 nM (active).

The target in the next assay is mouse Peroxisome Proliferator-activated Receptor gamma (PPARg), Pparg (gene 19016) (UniProt P37238). The experiment in a line: ATG_mPPARg_XSP2: Attagene TRANS-FACTORIAL Multi-Species (XSP2) HepG2 Assay for mouse Peroxisome Proliferator-activated Receptor gamma (PPARg) (AID 2283830).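 Further: hits are gains in reporter mRNA above DMSO so AC50 marks activation.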 In a few lines:
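Multiplexed TRANS reporter readout: after 24 h chemical exposure of transfected HepG2 cells (with 3 nM 6-alpha-fluorotestosterone, 1.5 nM norgestrel present), RNA reverse-transcribed, amplified, 6-FAM-labelled and resolved by capillary electrophoresis; mouse PPARg-Gal4 induction scored against DMSO.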
Turning to `CCCOC(=O)c1ccc(O)cc1`, the AC50 is 100 µM (active) and 87.6 µM (active).
`CCC(C)(C)C1CCC(O)CC1` (stereo unspecified): the result was inactive.
Turning to `Oc1cc2ccccc2c2ccccc12`, the AC50 was 6.98 µM (active).
Regarding `c1ccc2c(c1)ccc1ccccc12`, the outcome was inactive.
The same measure, in the same setting: the same measure for `C#C[C@]1(O)CC[C@H]2[C@@H]3CCC4=CC(=O)CC[C@@H]4[C@H]3CC[C@@]21C`: “inactive”.
In the case of `CCC(=C(c1ccc(O)cc1)c1ccc(OCCN(C)C)cc1)c1ccccc1`, the AC50 is 10.7 µM (active) and 7.1 µM (active).
Regarding `O=c1c(-c2ccc(O)cc2)coc2cc(O)ccc12`, the molecule was classed as inactive.
As for `O=C(O)Cc1cc(I)c(Oc2cc(I)c(O)c(I)c2)c(I)c1`, the concentration at half-maximal activity (AC50) was 0.56 µM (active) and the molecule was called inactive.

The next assay addresses Nuclear receptor subfamily 1 group I member 2 (Mus musculus) (UniProt O54915). The experiment in a line: ATG_mPXR_XSP2: Attagene TRANS-FACTORIAL Multi-Species (XSP1) HepG2 Assay for mouse Pregnane X Receptor (PXR) (AID 2283831). In a few lines: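 Reporter transcripts measured after 24 h dosing by RT-PCR with 6-FAM labelling, HpaI digestion and capillary electrophoresis. Transiently transfected HepG2 with NR-Gal4 chimeras; increase over DMSO baseline scored.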
Consider `CCCOC(=O)c1ccc(O)cc1`, for which the molecule was classed as inactive.
As to `CCC(C)(C)C1CCC(O)CC1` (stereo unspecified), the molecule was classed as inactive.
The same measure, in the same setting: the same measure for `Oc1cc2ccccc2c2ccccc12`: “inactive”; for `c1ccc2c(c1)ccc1ccccc12`: “inactive”.
Regarding `C#C[C@]1(O)CC[C@H]2[C@@H]3CCC4=CC(=O)CC[C@@H]4[C@H]3CC[C@@]21C`, the AC50 was 529 nM (active).
On the same count and under the same terms, to `CCC(=C(c1ccc(O)cc1)c1ccc(OCCN(C)C)cc1)c1ccccc1` belongs 4.97 µM (active) and 6.16 µM (active).
On to `O=C(O)Cc1cc(I)c(Oc2cc(I)c(O)c(I)c2)c(I)c1`, for which the molecule was called inactive.
